Among all 190,000 compounds or so, about 930 (0.49%) were called active.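 The calls were made as follows: active = z-score of insulin promoter reporter brightness in nuclei below -3 at 5 µM, with at least 500 cells counted; inconclusive = wells with under 500 cells, flagged as toxic or sparse; inactive = the rest.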 This is one part of the list. Entries with a potency or affinity are not part of this list.
Experiment: insulin promoter down-regulators in MIN6 cells, imaging, high-content screening, mouse beta cells (AID 1628)
Conditions: MIN6 insulin promoter GFP reporter, at 5 µM, active compounds read low
For `CCCC(=O)c1c(C)c2ccccc2n1C`, the z-score was 3.01 (inactive). With `C=CCNC(=O)c1c2c(nc3ccccc13)-c1ccccc1CC2` the z-score was 4.54 (inactive). For `CN1CCS/C1=C/C=C1/SC(=S)N(Cc2ccccc2)C1=O`, the z-score was 12.1 (inactive). With `Cc1cc(/C=N/n2cnnc2)c(C)n1-c1cccc(C(=O)O)c1` the z-score was 4.18 (inactive). For `CN1CCN(CC(=O)Nc2sc3c(c2C#N)CCC(C(C)(C)C)C3)CC1` (centres undefined), the z-score was -3.27 (active). For `Nc1ccc(-c2nc3nc(N)nc(N)c3nc2-c2ccc(N)cc2)cc1`, the z-score was 4.9 (inactive). In the case of `O=c1c2ccccc2nc(-c2ccco2)n1/N=C/c1ccco1`, the z-score was 2.3 (inactive). In the case of `COc1cccc(/C=N/NC(=O)c2oc3nc(-c4ccccc4)cc(-c4ccco4)c3c2N)c1`, the z-score was 3.3 (inactive). In the case of `COc1ccc(C)cc1NC(=O)CC(NC(C)=O)c1ccccc1` (centres undefined), the z-score was 4.5 (inactive). In the case of `N#Cc1cc([N+](=O)[O-])ccc1N1CCCC1`, the z-score was -5.65 (active). For `Cc1cccc(NC(=O)COc2cccc3c2CCN(Cc2ccccc2)C3=O)c1C`, the z-score was -3.66 (active). With `CC1c2nc3ccccc3n2C(CC(=O)NCCCN2CCOCC2)C(=O)N1Cc1ccccc1` (centres undefined) the z-score was 2.82 (inactive). In the case of `COC(=O)CSc1nc2ncc(Cl)cc2[nH]1`, the z-score was -4.43 (active). For `CCN1CCc2c(sc(NC(=O)Nc3ccc(Cl)c(Cl)c3)c2C(N)=O)C1`, the z-score was 16 (inactive). With `CCCNC(=O)c1cc(OC)c(OC)cc1[N+](=O)[O-]` the z-score was -4.31 (active). For `Clc1cccc(-c2cc3nc4c(c(N5CCNCC5)n3n2)CCCC4)c1`, the z-score was -0.83 (inactive). In the case of `Fc1ccc(NCc2nnc(SCc3nnc(-c4ccccc4)o3)n2Cc2ccccc2)cc1`, the z-score was -4.77 (active). In the case of `Oc1ccc(/C=N/Nc2ccnc3cc(Cl)ccc23)c(O)c1`, the z-score was 5.11 (inactive). With `Cc1ccc(SCc2cc(-c3ccc(Cl)cc3)no2)cc1` the z-score was 3.09 (inactive). With `Nc1c(C(=O)NCCc2ccccc2)sc2nc(N3CCOCC3)c3c(c12)CCCC3` the z-score was -3.11 (active). In the case of `CCN(CC)S(=O)(=O)c1ccc2[nH]cc(C(=O)NCCC3=CCCCC3)c(=O)c2c1`, the z-score was -6.41 (active). For `O=C(CN1CCCCCCC1)N/N=C/c1ccc(F)cc1F`, the z-score was -7.88 (active). In the case of `Cn1c(=O)c(NCCO)c2c3c(cccc31)C(=O)c1ccccc1-2`, the z-score was 13.6 (inactive). For `CC1CCCCC1NC(=O)COC(=O)c1c2c(nc3ccccc13)/C(=C/c1ccco1)CC2` (centres undefined), the z-score was 7.1 (inactive). For `COc1ccc(NC(=O)CSc2ncccc2C(=O)OC(C)C)cc1OC`, the z-score was -5.26 (active). With `CCn1c(Cn2nnc(-c3ccccc3)n2)nnc1SCC(=O)Nc1ccc(C(C)=O)cc1` the z-score was 4.86 (inactive). For `CC(C)C(C)(C#N)NC(=O)CSc1nnc(C(F)(F)F)n1C` (centres undefined), the z-score was 3.02 (inactive). For `CCOC(=O)C1=C(C)NC(=O)CC1c1cc2c(cc1[N+](=O)[O-])OCO2` (centres undefined), the z-score was 3.01 (inactive). In the case of `CCOc1cc([N+](=O)[O-])cc2c1C(=O)Nc1ccccc1O2`, the z-score was 5.94 (inactive). With `CC(C)Cn1c(N)c(C(=O)COC(=O)c2ccc3c(c2)OCCO3)c(=O)n(C)c1=O` the z-score was -4.98 (active). For `COc1ccc(C2C=C(c3cccs3)Nc3nc(CCCO)nn32)cc1` (centres undefined), the z-score was 5.85 (inactive). In the case of `OC1(c2cn(Cc3ccccc3)nn2)CCCCC1`, the z-score was 5.88 (inactive). In the case of `Cc1cccc(OCCCCCn2ccnc2)c1C`, the z-score was -4.58 (active). With `c1ccc2nc(-c3ccc4c(c3)OCO4)ccc2c1` the z-score was -0.48 (inactive). With `CCC(c1nnnn1C1CCCC1)N(Cc1cccs1)Cc1cc2cc(C)ccc2[nH]c1=O` (centres undefined) the z-score was -3.35 (active). With `N#CC1=C(N)C(C#N)(C#N)[C@H](c2ccoc2)[C@H]2CN(Cc3ccccc3)CC=C12` the z-score was 5.86 (inactive). With `CC1CN(c2oc(COc3ccc(Cl)cc3Cl)nc2C#N)CC(C)O1` (centres undefined) the z-score was -3.34 (active). With `CCOC(=O)CC1C(=O)NCCN1c1nc2ccc(C)cn2c(=O)c1/C=C1\SC(=S)N(CC(C)C)C1=O` (centres undefined) the z-score was 10.8 (inactive). In the case of `COc1ccc(-n2nc([N+](=O)[O-])c(=NCc3ccco3)n2O)cc1`, the z-score was 4.25 (inactive). In the case of `C#CC(C)(C)NC(=O)CSc1nc2c(c(=O)n(C)c(=O)n2C)n1CCCC`, the z-score was -7.25 (active). For `O=C(CC12CC3CC(CC(C3)C1)C2)NCC(=O)N1CCc2ccccc2C1`, the z-score was 3.34 (inactive). In the case of `O=C1c2cccc3c(O)ccc(c23)C(=O)N1Cc1ccccc1`, the z-score was 5.05 (inactive). For `Cc1nn(-c2c(Cl)cc(Cl)cc2Cl)c(=O)c2ccccc12`, the z-score was 3.38 (inactive). In the case of `Cn1cc(/C=C2\SC(=S)N(NC(=O)c3ccccc3Cl)C2=O)c2ccccc21`, the z-score was 7 (inactive). In the case of `COC(=O)CN(C(=O)CSc1nnc(-c2cccc(OC)c2)o1)c1ccc(OC)cc1`, the z-score was -0.85 (inactive). With `Cc1ccc(C(=O)SC2=NCCS2)cc1` the z-score was 1.97 (inactive). For `CCCCn1c(O)c(/C=C/C=C/C=Nc2ccccc2)sc1=S`, the z-score was 4.72 (inactive). With `COc1ccccc1C(=O)NNC(=O)C(=O)NC(C)(C)C` the z-score was 3.28 (inactive). For `COc1ccc(-c2[nH]ncc2CN(C)Cc2ccccn2)c(OC)c1`, the z-score was -4.89 (active). For `COc1ccccc1CC(=O)NC1CC(C)(C)NC(C)(C)C1`, the z-score was 3.65 (inactive). With `CCNC(=S)NS(=O)(=O)c1ccc(Cl)cc1` the z-score was -3.8 (active). For `O=C(NCCCn1ccnc1)/C(=C/c1ccco1)NC(=O)c1cccs1`, the z-score was 3.41 (inactive). For `Cc1ccc(OCC2Cn3c(nc4c3c(=O)n(C)c(=O)n4C)O2)cc1` (centres undefined), the z-score was -6.54 (active). For `CC(C)CN1C(=O)/C(=C/c2c(N3CCc4ccccc4C3)nc3ccccn3c2=O)SC1=S`, the z-score was 16.9 (inactive). In the case of `CCCS(=O)(=O)NCCc1cc2ccc(C)cc2[nH]c1=O`, the z-score was 0.95 (inactive). For `O=C(NNC(=O)c1cccnc1)NC12CC3CC(CC(C3)C1)C2`, the z-score was -3.86 (active). In the case of `COc1ccc(C2CC(C(F)(F)F)n3nc(C(=O)NCc4cn(C)nc4C)c(Cl)c3N2)cc1` (centres undefined), the z-score was -9.71 (active). For `Cc1ccc(-c2ccc(/C=C(\C#N)C(=O)Nc3cc(C)nn3-c3ccccc3)o2)cc1`, the z-score was 3.08 (inactive). With `Cc1noc(C)c1COc1cccc(C(=O)OC(C)C(=O)Nc2c(C)n(C)n(-c3ccccc3)c2=O)c1` (centres undefined) the z-score was 1.6 (inactive). In the case of `CC(=O)C1=C(C)Nc2ncnn2C1c1ccc(Cl)cc1Cl` (centres undefined), the z-score was 3.45 (inactive). With `COc1cc([C@@H]2[C@H]3CNCC=C3C(C#N)=C(N)C2(C#N)C#N)ccc1OC(C)C` the z-score was 3.59 (inactive). With `CN1/C(=C/C=C(C#N)C#N)C=Cc2ccccc21` the z-score was 5.52 (inactive). In the case of `CCN(CC)CC(O)COc1ccc2c(c1)c(C(C)=O)c(C)n2-c1ccccc1` (centres undefined), the z-score was -3.02 (active). With `Cc1ccc(S(=O)(=O)C(C#N)c2nc3ccccc3nc2N2CCC(C)CC2)cc1` (centres undefined) the z-score was 3.75 (inactive). With `N#C/C(=C/c1ccc(N2CCCCC2)o1)C(=O)Nc1ccc2ccccc2c1` the z-score was 12.9 (inactive). With `Nc1c(C(=O)NC2CCCC2)sc2nc(-c3cccs3)ccc12` the z-score was 3.89 (inactive). In the case of `CCOC(=O)C(C)c1nn(C)c(=O)c2ccccc12` (centres undefined), the z-score was -3.52 (active). For `Cc1cccc(Cn2c(NCCO)nc3c2c(=O)n(C)c(=O)n3C)c1`, the z-score was -9.37 (active). For `COc1ccc(-n2c(C)cc(C(=O)CSc3nn4c(=O)c(C(C)(C)C)nnc4s3)c2C)cc1`, the z-score was -4.21 (active). With `COc1ccc(/C=C2\C(=O)NC(=S)N2C(=O)c2ccc(F)cc2)cc1` the z-score was 4.23 (inactive). For `CN(c1cccc(Cl)c1)S(=O)(=O)c1cccc(C(=O)NC2=NCCS2)c1`, the z-score was 3.48 (inactive). For `CCN(CC)c1ccc(/C=C2/SC(=O)N(C(C)C)C2=O)o1`, the z-score was 17.3 (inactive). With `CC1CCN(S(=O)(=O)c2ccc3c(c2)c(=O)c(C(=O)N2CCCCC2)cn3C)CC1` the z-score was 4.9 (inactive). With `O=C(c1ccc2c(c1)OCO2)N1CCCC(c2ccccc2)C1` (centres undefined) the z-score was -3.99 (active). With `COc1cc(OC)c(-c2c3cc(O)c(=O)cc-3oc3cc(O)c(O)cc23)cc1OC` the z-score was 11.4 (inactive). With `Cc1csc(SCC(=O)Nc2ccc(S(=O)(=O)N3CCCC3)cc2)n1` the z-score was 0.21 (inactive). With `COc1cccc(NC(=O)CSc2nncn2N)c1` the z-score was 0.29 (inactive). In the case of `CN1CCN(C(=O)/C(=C\c2cccs2)NC(=O)c2ccco2)CC1`, the z-score was -6.33 (active). With `Cc1cc(C(=O)NCC(=O)OCC(=O)N2CCCCCC2)ccc1[N+](=O)[O-]` the z-score was -3.78 (active). For `N#CC1CC(c2ccc([N+](=O)[O-])cc2)=NN1c1ccc([N+](=O)[O-])cc1` (centres undefined), the z-score was 5.36 (inactive). For `COc1ccc(CC(=S)N2CCOCC2)cc1`, the z-score was -4.87 (active). For `CCOC(=O)CN1CC23C=CC(O2)C(C(=O)Nc2cc(OC)ccc2OC)C3C1=O` (centres undefined), the z-score was 4.17 (inactive). In the case of `COc1ccc(NC(=O)C2CCN(Cc3cnn(-c4ccccc4)c3-n3cccc3)CC2)cc1OC`, the z-score was -4.57 (active). For `COc1ccc(NC(=O)C/C(C)=N/NC(=O)C(=O)Nc2cccc(Cl)c2C)c(OC)c1`, the z-score was 0.92 (inactive). With `CCCCNC(=O)C1CC(=O)N(C2CCCCC2)C1` (centres undefined) the z-score was 3.02 (inactive). With `Cc1csc(SCC(=O)Nc2cccc3nsnc23)n1` the z-score was -3.34 (active). For `Cc1ccc(-n2c(O)c(/C=N/NC(=O)C3COc4ccccc4O3)c3ccccc3c2=O)cc1` (centres undefined), the z-score was 3.14 (inactive). For `CCSc1ccc(C(=O)Nc2ccc(Br)cn2)cc1[N+](=O)[O-]`, the z-score was 1.11 (inactive). With `Cc1ccc(NS(=O)(=O)c2cc([N+](=O)[O-])ccc2N/N=C/c2sc(N3CCOCC3)nc2-c2ccccc2)c(C)c1` the z-score was 11 (inactive). With `CCOC(=O)c1ccc(NC(=O)COc2ccc(S(=O)(=O)NC(C)CC)cc2)cc1` (centres undefined) the z-score was 3.08 (inactive). With `CCOC(=O)c1ccc(NC(=O)C2CC2)cc1` the z-score was -4.4 (active). With `O=[N+]([O-])c1cc(S(=O)(=O)/N=C(/c2ccccc2)N2CCOCC2)ccc1Cl` the z-score was 1.77 (inactive). With `COc1cc([N+](=O)[O-])ccc1-c1ccc(/C=N/NC(N)=O)o1` the z-score was 3.33 (inactive). For `CC(C)(C)NC(=O)c1nn(Cc2ccccc2)c(=O)c2ccccc12`, the z-score was 1.76 (inactive). In the case of `CCOC(=O)c1ccccc1NC(=O)c1ccc2c(=O)n3c(nc2c1)CCCCC3`, the z-score was -3.69 (active). With `Cc1csc(NC(=O)c2sc3nc(-c4cccs4)ccc3c2N)n1` the z-score was 4.58 (inactive). For `N#Cc1ccc(CSc2nnc(NC(=O)c3ccc4ncsc4c3)s2)cc1`, the z-score was 4.4 (inactive). In the case of `CCOc1ccc(C2C(C(=O)O)c3ccccc3C(=O)N2CCN2CCOCC2)cc1` (centres undefined), the z-score was 4.94 (inactive). In the case of `O=C(O)C1CCN(C(=O)OCc2ccccc2)CC1`, the z-score was -4.9 (active).

— PubChem BioAssay AID1628 (Sanford-Burnham Center for Chemical Genomics, 2009)
